Measurements taken from publication PMC4336329 (PLoS ONE, 2015).
Hit rate of the full screen: of about 310,000 compounds, about 14,000 (4.5%) showed an effect of 50% or more. The effect is printed as a negative number. For the sample, strong results were picked, then their nearest neighbours and some compounds at random.

Molecular target: human ether-à-go-go-related gene (hERG) potassium channel (human, UniProt Q12809)
Assay: primary screen, population patch clamp on CHO cells stably expressing hERG; higher = less effect of the substance
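Note: peak tail current of the secondary pulse compared with the same well before compound.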

human ether-à-go-go-related gene (hERG) potassium channel, sequence (Q12809 whole entry, looked up): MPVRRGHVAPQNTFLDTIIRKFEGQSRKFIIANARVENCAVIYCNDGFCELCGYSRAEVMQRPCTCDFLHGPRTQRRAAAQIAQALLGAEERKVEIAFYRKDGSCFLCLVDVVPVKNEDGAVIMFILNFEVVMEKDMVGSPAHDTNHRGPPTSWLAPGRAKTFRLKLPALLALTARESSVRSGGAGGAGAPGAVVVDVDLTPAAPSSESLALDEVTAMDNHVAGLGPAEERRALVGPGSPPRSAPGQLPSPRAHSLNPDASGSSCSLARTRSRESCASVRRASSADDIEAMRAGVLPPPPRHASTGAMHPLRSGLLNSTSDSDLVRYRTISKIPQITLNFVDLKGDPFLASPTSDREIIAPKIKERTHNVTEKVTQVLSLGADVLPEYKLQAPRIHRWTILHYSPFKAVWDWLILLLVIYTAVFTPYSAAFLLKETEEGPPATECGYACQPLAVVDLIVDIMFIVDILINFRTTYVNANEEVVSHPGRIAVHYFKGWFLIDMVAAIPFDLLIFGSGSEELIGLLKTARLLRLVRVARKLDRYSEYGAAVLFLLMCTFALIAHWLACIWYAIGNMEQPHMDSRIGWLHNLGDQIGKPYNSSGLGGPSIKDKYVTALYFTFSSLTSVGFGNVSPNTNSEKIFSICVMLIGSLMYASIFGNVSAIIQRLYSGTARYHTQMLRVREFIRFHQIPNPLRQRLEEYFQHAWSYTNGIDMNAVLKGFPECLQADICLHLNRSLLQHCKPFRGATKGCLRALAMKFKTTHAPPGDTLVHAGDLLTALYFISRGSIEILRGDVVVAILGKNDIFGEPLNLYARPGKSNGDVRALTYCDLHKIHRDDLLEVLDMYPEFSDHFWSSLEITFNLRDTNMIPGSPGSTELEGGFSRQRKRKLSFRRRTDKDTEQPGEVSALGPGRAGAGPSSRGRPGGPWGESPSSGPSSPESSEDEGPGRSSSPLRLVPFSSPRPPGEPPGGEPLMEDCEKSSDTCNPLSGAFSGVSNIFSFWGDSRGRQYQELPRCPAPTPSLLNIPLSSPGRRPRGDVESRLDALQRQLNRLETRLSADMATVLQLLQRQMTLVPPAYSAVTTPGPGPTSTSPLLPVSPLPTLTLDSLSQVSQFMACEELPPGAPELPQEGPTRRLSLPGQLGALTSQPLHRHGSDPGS

Row | Compound | hERG current change (%, negative = inhibition) at 10uM [%]
1 | COc1ccc(C(CC(=O)N2CCOCC2)c2c(OC)cc(OC)c3c(-c4ccccc4)cc(=O)oc23)cc1 (centres unmarked) | 12
2 | O=C(NNC(=O)c1cccc(O)c1)Nc1ccc([N+](=O)[O-])cc1 | 16.3
3 | O=C(NC1CCCC1)c1cc2nc(-c3ccccc3)cc(-c3ccccc3)n2n1 | -23.3
4 | O=CN1CCN(S(=O)(=O)c2ccc(Cl)c(C(=O)O)c2)CC1 | -2.45
5 | COc1ccc(OC)c(-c2c(=O)n(OCc3ccccc3Br)c3ccccc3[n+]2[O-])c1 | 11.5
6 | Cc1ccc(Cn2c(NS(=O)(=O)c3ccccc3)nc3ccccc32)cc1 | 21.3
7 | COc1ccc(C(=O)c2coc3ccc(O)c(CN(C)C)c23)cc1 | -57.9
8 | COCCn1c(SCCCC(=O)c2ccc(Br)cc2)nnc1-c1ccncc1 | -60.7
9 | COc1ccc(CCNC(=O)[C@@H](NC(=O)N2CCn3c2nc2ccccc23)C(C)C)cc1OC | -14.3
10 | O=C(NN=C1C2CC3CC(C2)CC1C3)c1cccc(S(=O)(=O)N2CCOCC2)c1 | 0.586
11 | c1ccc(C2Nc3cccc4cccc(c34)N2)cc1 | 14
12 | CC(=O)c1cccc(NC(=O)C(NC(C)C)c2ccccc2)c1 (centres unmarked) | 10.5
13 | O=C(c1cc2cc(F)ccc2[nH]1)N(Cc1cccnc1)CC1CCCN(C2CCCCC2)C1 (centres unmarked) | -77.5
14 | CCN(c1ccccc1)S(=O)(=O)c1ccc(NN)nc1 | -12.2
15 | CCCn1c(=N)n(CC(=O)c2cccs2)c2ccccc21 | -22
16 | FC(F)(F)c1ccc(CN2CCN(Cc3ccco3)CC2)cc1.O=C(O)C(=O)O | 0.168
17 | Cc1ccc(N2CCN(C3=NC(=O)/C(=C\c4cn[nH]c4-c4ccccc4)S3)CC2)cc1 | 2.07
18 | CCOC(=O)c1cc(C)n(-c2c(C)n(C)n(-c3ccccc3)c2=O)c1C | 21.6
19 | COC(=O)c1cc(NC(=O)c2cccnc2)cc(C(=O)OC)c1 | 11
20 | O=[N+]([O-])c1ccc(C[n+]2cccc3c4ccccc4ccc32)cc1.[Br-] | -40.5
21 | O=C(N[C@@H](Cc1ccccc1)c1nc2ccccc2[nH]1)c1cc([N+](=O)[O-])ccc1Cl | -28
22 | CN(CCCS(=O)(=O)[O-])c1ccc(/C=C/c2ccc3ccccc3[n+]2C)cc1 | 19.6

Row | Compound | hERG current change (%, negative = inhibition) at 10uM [%]
23 | COc1cccc(NC(=O)C(c2ccccc2)N2CCNC(=O)C2)c1 (centres unmarked) | -7.23
24 | COCCNC(=O)CSc1nc2cc3c(cc2c(=O)n1Cc1ccco1)OCO3 | -27.4
25 | CCOc1ccccc1N1CCN(C(=O)c2ccccc2)CC1 | 11
26 | COC(=O)N1CCN(c2ccc(OC)cc2)CC1 | 4.33
27 | CC(C)CNC(=O)NC(=O)COC(=O)c1cc(F)cc(F)c1 | -4.56
28 | O=C(NCc1ccc(Cl)cc1)C1CCN(c2cnccn2)CC1 | -59.9
29 | O=c1cc(CN2CCN(S(=O)(=O)c3ccccc3)CC2)nc2ccc(Cl)cn12 | -56
30 | COc1ccc(OC)c(/C=N/NC(=O)c2cnccn2)c1 | 1.45
31 | COc1cc(CC2(CCc3ccncc3)C(=O)N(C)C(=O)N(C)C2=O)cc(OC)c1OC | -8.33
32 | O=C(NCc1ccc(Cl)cc1)C(=O)NCC(c1cccnc1)N1CCN(c2ccc(F)cc2)CC1 (centres unmarked) | -45.5
33 | COc1ccc(OC)c2nc(-c3cccnc3)ccc12 | 10.2
34 | CC1CCN(C(=S)c2cn(Cc3ccc(F)cc3)c3ccccc23)CC1 | -1.82
35 | CCC(=O)Nc1cccc(C(=O)/C=C/c2ccc(F)cc2)c1 | -69.1
36 | O=C(O)/C=C/c1ccccc1Oc1ccc(Cl)cc1Cl | -8.85
37 | O=C(CC1SC(=O)N(Cc2ccccc2Cl)C1=O)Nc1nccs1 (centres unmarked) | -5.31
38 | O=C(CC1C(=O)NCCN1Cc1ccc(-c2ccccc2)cc1)NCCCn1ccnc1 (centres unmarked) | 14
39 | Cc1ccc(Cn2ccnc2C(=O)Nc2ccccc2)cc1 | 6.59
40 | Cl.c1ccc(NNC2=NCCCCC2)cc1 | 8.92
41 | COCCN(CC(=O)NCc1ccccc1)C(=O)CCC(=O)Nc1ccccn1 | 4.54
42 | Cc1n[nH]c(C)c1N1C(=O)c2cccc3c(N4CCCCCC4)ccc(c23)C1=O | -21.5
43 | CCCOc1ccc(CN(CCO)CCO)cc1[N+](=O)[O-].Cl | -54.2
44 | Cc1ccc(C(=O)NCc2ccccc2F)cc1S(=O)(=O)N1CCCC1 | 4.12

Row | Compound | hERG current change (%, negative = inhibition) at 10uM [%]
45 | CC(=O)OCc1cc(-c2nc3ccccc3[nH]c2=O)nn1-c1ccc(Cl)cc1 | 18
46 | CC(C)Cc1nnc(NC(=O)c2cc([N+](=O)[O-])ccc2N2CCOCC2)s1 | -51.4
47 | Clc1ccc(Oc2ncnc3oc(-c4ccccc4)cc23)cc1 | 4.39
48 | C=CCN1C(=O)C2C(C(=O)NCc3ccccc3)C3(C)C=CC2(O3)C1C(=O)NC(C)(C)C (centres unmarked) | 19.5
49 | O=C(NCc1ccco1)c1sc2ccccc2c1Cl | -9.84
50 | COc1cc(C(CC(=O)N2CCCC2)c2c(OC)cc(OC)c3c(-c4ccccc4)cc(=O)oc23)cc(OC)c1OC (centres unmarked) | -10.5
51 | CCN1C(=O)N[C@@H](c2cccs2)C(C(=O)OC)=C1C | 10.2
52 | Cc1ccc(S(=O)(=O)N(C)c2ccccc2)cc1 | -11.8
53 | Cc1ccc(-c2nn(-c3ccccc3)cc2C(=O)N2CCN(C3CCS(=O)(=O)C3)CC2)cc1 (centres unmarked) | -68.8
54 | Cn1nc(C(=O)N2CCN(S(=O)(=O)c3ccccc3)CC2)c2ccccc2c1=O | -23
55 | COc1ccc(CCN(C(=O)c2cccc(F)c2)C2CC(=O)N(c3ccccc3)C2=O)cc1 (centres unmarked) | -38.5
56 | Cc1ccc(S(=O)(=O)Nc2cc(-c3ccccc3)nn2C)cc1Cl | 12.2
57 | CCN(CC)CCn1c(NCc2ccco2)nc2ccccc21.Cl | -73
58 | Cn1c(=O)c2c(nc(SCc3ccc(F)cc3)n2C)n(C)c1=O | 1.9
59 | CCOc1cccc(CN2CCC(n3nccc3NC(=O)C3CC3)CC2)c1O | -64.2
60 | C=CCn1c(=N)n(CC(=O)c2ccc(Br)cc2)c2ccccc21 | -43.5
61 | O=C(C1CC1)N1CCc2cc(Br)cc(S(=O)(=O)N3CCCCCC3)c21 | -16.5
62 | O=C(O)C(=O)O.O=[N+]([O-])c1ccccc1CN1CCN(Cc2c[nH]c3ccccc23)CC1 | -24.2
63 | COc1ccc(CCNC(=O)CCC(=O)Nc2nnc(C(C)C)s2)cc1OC | 10.4
64 | O=C1CC(=O)N(CCc2ccc(F)cc2)C(=O)N1 | 9.33
65 | C=CCc1c(C)nc(SC)nc1Nc1ccc(C)cc1 | -14.3
66 | CCOc1cccc(CN2CCCC(CNC(=O)c3cccc(OC)c3OC)C2)c1 (centres unmarked) | -9.11

Row | Compound | hERG current change (%, negative = inhibition) at 10uM [%]
67 | O=[N+]([O-])c1ccc(CNc2cccc(Cl)c2)s1 | -28.3
68 | CN(C)S(=O)(=O)c1ccc(N2CCCC2)c(C(=O)NNC(=O)COc2ccccc2Cl)c1 | -30.3
69 | CC(CCc1ccccc1)N1CCN(C)CC1 (centres unmarked) | -20.4
70 | COc1ccc(NC(=O)CN2CCN(c3ccccn3)CC2)cc1Cl | -17.4
71 | COc1ccccc1-c1nnc(C2CCN(S(=O)(=O)c3cccc([N+](=O)[O-])c3)CC2)o1 | -57.6
72 | Cc1nc2c3cc(F)ccc3n(Cc3ccccc3F)c2s1 | -5.77
73 | Cc1ccc2c(c1)sc1nc(=O)n(-c3ccc(Cl)cc3)c(=O)n12 | 6.6
74 | Cc1ccc(C(=O)NC(C)c2ccccc2)cc1Br (centres unmarked) | -11.8
75 | CS(=O)(=O)N(CC(=O)NCCSCc1ccccc1Cl)c1ccccc1F | -35.4
76 | COc1ccccc1NC(=O)c1cc(S(=O)(=O)N2CCC3(CC2)OCCO3)ccc1F | -4.73
77 | O=C(CCNS(=O)(=O)c1ccccc1C(F)(F)F)NCCCSc1ccccc1 | -18.1
78 | COc1ccccc1-n1c(SCC(=O)NC2CCS(=O)(=O)C2)nc2ccccc2c1=O (centres unmarked) | -3.39
79 | O=C(COc1ccccc1)N(Cc1cccs1)C1CCS(=O)(=O)C1 (centres unmarked) | -17.4
80 | COc1ccccc1NC(=O)CN1CCN(CC(=O)Nc2ccc(F)cc2)CC1 | -79.2
81 | CCC(c1nnnn1Cc1ccc(F)cc1)N(CCCO)Cc1cc2cc3c(cc2[nH]c1=O)OCO3 (centres unmarked) | -17.5
82 | CC(OC(=O)CNC(=O)c1ccco1)C(=O)Nc1ccc(Cl)cn1 (centres unmarked) | -11.4
83 | Nc1ccc(NC(=O)c2ccccc2)c2c1C(=O)c1ccccc1C2=O | 2.65
84 | CCCn1c(=N)c(C(=O)NCC2CCCO2)cc2c(=O)n3cccc(C)c3nc21 (centres unmarked) | -76.3
85 | COc1cccc(N2CCN(C3CC(=O)N(c4ccc(F)c(Cl)c4)C3=O)CC2)c1 (centres unmarked) | -12.6
86 | Clc1ncnc2scc(-c3ccc(Br)cc3)c12 | 7.97
